Source: PubChem BioAssay (National Center for Advancing Translational Sciences (NCATS))
The entries come from a sample that favours hits as a whole.
AmpC no deterg – AmpC beta-lactamase inhibition without detergent; P00811; AmpC nitrocefin hydrolysis, absorbance 480 nm, 0.0001% Triton; Potency, µM (highest dose often 57.1 µM), for the others: at the highest dose activity change, negative = inhibition, usual class: inhibitors; hit rate 0.52% among 330,000; AID 485341;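 also: potency is read from the fitted curve at half-maximal effect; plate controls were no compound for no effect and no enzyme for full effect; nearly all actives have a fitted effect of over 20% in size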
Target sequence (P00811 whole entry, looked up): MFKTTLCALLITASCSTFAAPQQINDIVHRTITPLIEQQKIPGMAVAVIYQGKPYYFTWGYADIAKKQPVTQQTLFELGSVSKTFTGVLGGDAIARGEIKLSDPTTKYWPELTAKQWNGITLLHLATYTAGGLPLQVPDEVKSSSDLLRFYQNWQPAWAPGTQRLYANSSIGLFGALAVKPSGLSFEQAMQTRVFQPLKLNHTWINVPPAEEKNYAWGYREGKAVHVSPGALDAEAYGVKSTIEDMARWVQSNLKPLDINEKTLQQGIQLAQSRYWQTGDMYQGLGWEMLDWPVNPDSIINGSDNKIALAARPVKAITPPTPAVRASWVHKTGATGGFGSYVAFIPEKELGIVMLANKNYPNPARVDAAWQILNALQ
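AmpC (5.3 nM in the dispensed reagent) in 20 mM phosphate pH 7.0 with 0.01% (detergent screen) or 0.0001% Triton X-100 was preincubated with compounds for 15 min at room temperature. Nitrocefin was then added from an 800 uM solution, and hydrolysis was followed at 480 nm.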
Cycloheximide cs – affects cycloheximide protein synthesis inhibition readout, counter-screen | AID 2314 | max response, % | cell reporter, cycloheximide protein synthesis inhibition counterscreen | hit rate 12% among 300,000; in the data active = max response mostly above about 13%, no sharp cut-off; inactive = mostly below about 14%; also: read at 38.3 µM for the half of the compounds with a filed dose; 0% is about no effect
SARS PLpro yeast – blocks SARS-CoV papain-like protease in a yeast assay. S. cerevisiae expressing SARS-CoV PLpro, growth rescue. Potency, µM (series often up to 32.9 µM), without a hit: at the top dose activity, positive = growth rescue, actives largely listed as activators. hit rate 0.19% among 330,000. AID 485353; calls by dose curve; also: potency is read from the fitted curve at half-maximal effect; 0% is about no effect; nearly all actives have a fitted effect of over 55% in size
AmpC inh detg – inhibitors of E. coli AmpC beta-lactamase with detergent | Potency, µM (top dose mostly 114 µM), without a hit: at the top dose activity change, negative = inhibition, usual class: inhibitors | hit rate 0.041% among 370,000 | AmpC hydrolysis of nitrocefin, absorbance 480 nm, 0.01% Triton | P00811;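 also: potency is read from the fitted curve at half-maximal effect; 0% = no-compound wells and -100% = no-enzyme wells; nearly all actives have a fitted effect of over 25% in size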
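AmpC (5.3 nM in the dispensed reagent) in 20 mM phosphate pH 7.0 with 0.01% (detergent screen) or 0.0001% Triton X-100 was preincubated with compounds for 15 min at room temperature. Nitrocefin was then added from an 800 uM solution, and hydrolysis was followed at 480 nm.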
AMA1-RON2 inh – AMA1-RON2 (P. falciparum) interaction inhibition | AlphaScreen AMA1-biotinylated RON2 peptide binding | Potency, µM (top dose mostly 58.2 µM), for inactives: top-dose activity change, negative = inhibition, actives largely listed as inhibitors | hit rate 0.2% among 360,000 | AID 720542;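 also: potency is read from the fitted curve at half-maximal effect; 0% = vehicle wells and -100% = peptide control; nearly all actives have a fitted effect of over 45% in size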
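AMA1 (3D7) with his tag at 25 nM final met compounds first, then biotinylated RON2 peptide at 25 nM; detection used donor plus acceptor beads, 10 µg/mL apiece, read by AlphaScreen after 30 min at room temperature.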
Shiga toxin inh – inhibitors of Shiga toxin in Vero cells | Vero cells, Shiga toxin protein synthesis inhibition reporter | inhibition, % at 38.7 µM | hit rate 9.2% among 290,000; in the data active = inhibition mostly above about 28%, no sharp cut-off; inactive = mostly below about 43%; also: 0% is about no effect
* marks the source's active call; other numbers are inactive results; ? = inconclusive; . = no result given; [ ] = another dose, or the depositor's remark. Unless noted, calls follow the shape of the dose curve; as a rule, active = well fitted curve in the direction sought with a large enough effect; inconclusive = small, poorly fitted or top-dose-only effect, or another doubt; inactive = no such curve, though single readings can be large; an effect the other way counts as inactive or inconclusive.

SMILES	AmpC no deterg	Cycloheximide cs	SARS PLpro yeast	AmpC inh detg	AMA1-RON2 inh	Shiga toxin inh
COC(=O)c1ccccc1NC(=O)c1c(O)c2c([nH]c1=O)CCCC2	-18.2%	-2.6	-7.0%	-6.0%	-6.5%	-6.7
Cc1ccc(NS(=O)(=O)c2ccc(C(=O)OCC(=O)Nc3cc(C)on3)cc2)cc1	-46.9%	-2.0	-1.7%	-4.3%	0.0%	18.4
CCCSc1nc(N)c2c3c(sc2n1)CN(C)CC3	-45.0%	16.1	-1.1%	?	-0.8%	34.7
Cc1cc(C)n(-c2ccc(C(=O)Nc3sccc3C(N)=O)cc2)n1	-32.6%	34.6*	-9.6%	-9.0%	-5.1%	47.1*
CC(=O)N1C(c2ccccc2)CC(=O)OC1c1ccc2c(c1)OCO2 (centres undefined)	-18.7%	-0.9	1.3%	?	-1.7%	-3.3
Cc1ccc2c(CSc3nc4ccccc4c(=O)n3CCCO)cc(=O)oc2c1C	82.6%	8.7	1.4%	6.3%	-9.0%	109.3*
Cc1cccc(C(=O)N2c3ccccc3C(=O)OC2c2ccc3c(c2)OCO3)c1 (centres undefined)	-36.2%	21.4*	-1.9%	?	3.1%	27.1
S=C(Nc1ccc2c(c1)OCO2)Nc1ccccc1Cl	-31.8%	24.1*	-1.8%	-13.1%	19.1%	35.5*
O=C(CSc1ccccc1)Nc1ccc(N2CCN(c3ccccc3)CC2)c(F)c1	-2.9%	-5.1	-13.7%	-1.7%	3.2%	-17.1
Oc1ccccc1N1CCN(C(=S)Nc2ccc(SC(F)F)cc2)CC1	-26.4%[11.4 µM]	-2.9	-1.9%	?	-8.2%	31.0
N#C/C(=C\c1cn(-c2ccccc2)nc1-c1cc2ccccc2o1)c1nc2ccccc2[nH]1	-41.0%	46.1*	-3.7%	-2.4%	29.9%	120.6*
O=C(Nc1sc2c(c1C(=O)O)CCC2)c1cccs1	-22.9%	48.2*	-12.2%	-11.4%	-3.1%	114.6*
CCOC(=O)C1CCCN(C2=NC(=O)/C(=C/c3ccc(N(C)C)cc3)S2)C1 (centres undefined)	43.3%	25.7*	0.2%	-0.4%	-21.6%	33.4*
Cc1cc(Nc2ccccc2)nn1C(=O)c1ccc([N+](=O)[O-])cc1	-13.0%	-3.1	15.8%	?	-22.9%	-6.6
O=C(Nc1ccc2c(c1)OCO2)c1ccc(NC2CC2)c([N+](=O)[O-])c1	-19.7%	26.3*	-17.5%	2.4%	-15.7%	102.4*
COc1cc(C(=O)NCCSc2ccccc2)cc(OC)c1OC	0.0%	9.5	-0.2%	-8.6%	?	-1.3
Cc1noc(C)c1COC(=O)c1csc2c1CCCC2	9.8%	.	5.1%	0.0%	8.1%	.
CCOC(=O)c1c(-c2ccccc2)oc2ccc(OCc3ccc(C)cc3)cc12	.	.	.	18.0%	.	.
Cc1nc(CSc2nsc(/C=C/N(C)C)c2C#N)cs1	20µM*	28.7*	-2.3%	-0.2%	-11.0%	102.6*
O=C(Nc1ncc2c(n1)-c1ccccc1OC2)c1ccc(F)cc1	-26.6%	2.5	-1.9%	?	-9.7%	21.4
Cc1nnc(Nc2ccccn2)c2ccccc12	-24.5%	1.3	-7.4%	-2.3%	47.5%	39.3
Cc1nnc(N/N=C/c2ccccc2O)n1N	-8.1%	17.5*	-4.3%	5.4%	46.0%	30.8*
Cc1ccc(OCC(=O)N2CCCc3ccccc32)cc1	-17.4%	19.4	-0.5%	-3.7%	30.4%	32.6*
O=C1CCN(Cc2ccccc2)CCN1CCSc1ccccc1	-5.0%	41.6*	11.3%	?	-1.3%	41.0*
COc1ccccc1N1CCN(C(=O)c2cccc(N3C(=O)C4C5C=CC(C5)C4C3=O)c2)CC1 (centres undefined)	23.0%	-3.9	2.6%	-14.9%	-10.8%	-5.9
SMILES	AmpC no deterg	Cycloheximide cs	SARS PLpro yeast	AmpC inh detg	AMA1-RON2 inh	Shiga toxin inh
CCOc1ccc(CCNC(=O)C2CCN(C(=O)N3CC(CC)Oc4ccc(C)cc43)CC2)cc1 (centres undefined)	.	.	.	-1.0%	.	.
C/C(=N/NC(=O)c1ccc(C)s1)c1cccc(NC(=O)c2ccoc2C)c1	-18.2%	32.3*	-8.1%	15.1%	21.7%	36.6
COc1ccccc1NC(=O)COc1ccccc1	-15.5%	16.6*	-11.0%	?	0.0%	35.3
Cn1c(CCN2CCN(c3ccccc3)CC2)nc2cc(NC(=O)c3ccco3)ccc21	21.1%	-0.8	0.3%	-13.6%	-5.7%	20.0
COc1ccc(CCC(=O)Nc2nc3ccccc3[nH]2)cc1OC	36.7%	-3.7	-4.9%	?	-2.1%	-3.1
CCOC(=O)C1=C(O)C(=O)N(c2ccc(S(N)(=O)=O)cc2)C1c1ccc(Cl)cc1 (centres undefined)	-32.0%	3.6	-0.6%	-14.4%	2.3%	13.5
COc1ccc(NC(=O)Nc2ccccc2SC)c(OC)c1	-13.4%	-1.4	0.2%	-4.8%	-13.8%	29.0
Cc1cccc(NC(=O)c2oc3c(c2C)-c2[nH]ncc2CC3)c1C	.	.	.	-7.7%	.	.
COc1ccc(C(=O)Nc2ccc3nc(C)sc3c2)cc1OC	-8.7%	31.0*	10.8%	5.1%	4.2%	84.0
C[C@H](CO)N1C[C@H](C)[C@@H](CN(C)CC2CCOCC2)Oc2ncc(Br)cc2C1=O	.	.	.	.	25.5%	.
COCc1cc(=O)n2[nH]cc(-c3ccccc3)c2n1	-13.9%	18.8*	5.2%	-12.6%	38.4%	.
CCOc1ccc(NC(=O)c2ccc(NC(=S)NC3CC3)cc2)cc1	-17.2%	11.3	0.4%	-7.9%	2.9%	50.6*
O=C(O)c1ccccc1C(=O)Nc1ccc(Oc2cccc3ccccc23)cc1	-24.4%	-11.9	-1.9%	-0.3%	?	-25.7
COc1ccc(OCC(=O)Nc2nc3ccccc3[nH]2)cc1	-18.6%	21.6*	3.8%	-13.7%	-1.2%	38.2*
COc1ccc(CCN2C(=O)c3[nH]nc(-c4ccccc4O)c3C2c2ccc(OC)c(OC)c2)cc1 (centres undefined)	.	.	.	17.7%	.	.
CCOc1cccc2sc(=NC(=O)c3ccc(S(=O)(=O)N4CCOCC4)cc3)n(C)c12	-10.9%	-2.5	0.2%	-2.0%	-1.9%	-8.7
CC1(C(=O)OCC(=O)N2c3ccccc3Sc3ccccc32)CC1(Cl)Cl (centres undefined)	-23.4%	0.5	-46.2%	-9.4%	11.9%	-5.2
Cc1nc2ccc(C(=O)Nc3cccc([N+](=O)[O-])c3)cc2s1	-14.5%	29.7*	-2.8%	0.1%	-15.1%	101.1*
CCn1cc(C(=O)N2CCN(c3ccccc3OC)CC2)c2cc(OC)c(OC)cc2c1=O	62.3%	-3.3	-1.9%	5.5%	-6.4%	-3.4
CCCCNC(=O)c1ccc2c(c1)ncn2C1CCCC1	-26.2%	33.7*	13.3%	-4.3%	-6.4%	65.4
CC(C(=O)c1ccc(Br)cc1)[n+]1cccc2ccccc21 (centres undefined)	-13.1%	-4.4	-3.9%	?	11.6%	.
O=C(CSc1cccc[n+]1[O-])Nc1ccc(Br)cc1Br	-13.9%	.	2.7%	.	3.1%	.
COc1ccc(CNC(=O)CN2C(=O)c3ccccc3C2=O)cc1	4.8%	8.0	1.2%	-1.7%	-9.9%	10.9
